What was measured:
Conditions in all cases: concentration: 1 μM, replicates: in singlicate; n = 1
IRAK3 = system: IRAK3
IRAK4 = system: IRAK4
ITK = system: ITK
[1] = system: JAK1(JH1domain-catalytic)
[2] = system: JAK1(JH2domain-pseudokinase)
[3] = system: JAK2(JH1domain-catalytic)
[4] = system: JAK3(JH1domain-catalytic)
JNK1 = system: T1, JNK1
T1 construct: gene MAPK8

JNK2 = system: T2, JNK2
T2 construct: gene MAPK9

JNK3 = system: T3, JNK3
T3 construct: gene MAPK10
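Further: KINOMEscan kinase panel screen.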

| Compound | %Inh (IRAK3) [%] | %Inh (IRAK4) [%] | %Inh (ITK) [%] | %Inh [1] [%] | %Inh [2] [%] | %Inh [3] [%] | %Inh [4] [%] | %Inh (JNK1) [%] | %Inh (JNK2) [%] | %Inh (JNK3) [%] |
| --- | --- | --- | --- | --- | --- | --- | --- | --- | --- | --- |
| COc1ccc(COc2cc(-n3cnc4ccccc43)sc2C(N)=O)cc1 [GSK1024304] | 2 | 2 | 14 | 0 | 0 | 0 | 0 | 18 | 33 | 10 |
| NS(=O)(=O)c1cccc(-c2ccc3nccc(-c4cccc(S(N)(=O)=O)c4)c3c2)c1 [GW867253] | 0 | 0 | 0 | 0 | 38 | 8 | 0 | 30 | 5 | 0 |
| CC(C)(C)n1cnc2c(N)ncnc21 [SKF-97359] | 0 | 0 | 4 | 0 | 0 | 0 | 18 | 20 | 0 | 2 |
| Cc1cn2c(=O)cc(N3CCOCC3)nc2n1Cc1cccc(Cl)c1Cl [GSK2334006] | 13 | 5 | 14 | 2 | 0 | 2 | 0 | 18 | 16 | 6 |
| NCC(NC(=O)c1cc(-c2cn[nH]c2)c(-c2ccnc3[nH]ccc23)s1)c1ccccc1.O=C(O)C(F)(F)F.O=C(O)C(F)(F)F (centres unmarked) [GSK1325775] | 0 | 21 | 7 | 45 | 11 | 95.7 | 100 | 40 | 7 | 12 |
| CCc1nc(-c2cccc(C)c2)c(-c2ccnc(NCc3ccccc3)c2)s1 | 0 | 0 | 13 | 7 | 31 | 0 | 4 | 0 | 8 | 20 |
| Cc1c2ccc(N(C)c3ccnc(Nc4cccc(S(N)(=O)=O)c4)n3)cc2nn1Cc1ccccc1.Cl.Cl [GW787226] | 36 | 0 | 0 | 36 | 26 | 31 | 0 | 0 | 0 | 0 |
| CN1c2ccc(NCc3ccc(F)cc3)cc2-c2c(cnn2C)S1(=O)=O | 0 | 0 | 0 | 0 | 11 | 1 | 0 | 0 | 0 | 0 |
| Cn1cc(-c2ccc3c(c2)CCN3C(=O)Cc2ccccc2Cl)c2c(N)ncnc21 [GSK2608885] | 32 | 0 | 4 | 0 | 2 | 0 | 56 | 19 | 55 | 6 |
| COCCNC(=O)c1ccc(-c2cc(C(=O)NC3CC3)cc(F)c2C)cc1 [GW868318] | 23 | 13 | 8 | 0 | 16 | 44 | 0 | 38 | 49 | 19 |
| O=C(c1ccc(-c2cc(-c3c[nH]nc3-c3ccccn3)ccn2)cc1)N1CCOCC1 [GW812171] | 0 | 0 | 5 | 0 | 48 | 37 | 0 | 30 | 19 | 2 |
| Cc1cccc(-c2nc(-c3ccc(S(C)(=O)=O)cc3)sc2-c2ccncc2)c1 | 33 | 15 | 19 | 15 | 17 | 0 | 6 | 26 | 28 | 33 |
| Cc1c(Cn2c(C)nn3c(=O)cc(N4CCOC(C)C4)nc23)cccc1C(F)(F)F (centres unmarked) [GSK2344444] | 0 | 13 | 7 | 2 | 0 | 19 | 38 | 0 | 8 | 2 |
| c1ccc(-c2cc(-c3c[nH]nc3-c3ccccn3)ccn2)cc1 [GW576604] | 0 | 9 | 3 | 17 | 0 | 6 | 0 | 35 | 65 | 70 |
| O=C(NCCNc1ccnc(Nc2ccc(F)cc2)n1)c1cc2ccccc2s1 [GSK1379874] | 0 | 10 | 6 | 12 | 0 | 0 | 0 | 13 | 0 | 0 |
| NS(=O)(=O)c1cccc(-c2ccc3ncc(N4CCOCC4)nc3c2)c1 [GSK1535721] | 0 | 11 | 3 | 8 | 5 | 0 | 0 | 3 | 0 | 0 |
| CCCCCc1nc2c(N)ncnc2n1CCCCC [SKF-97255] | 0 | 0 | 0 | 0 | 35 | 33 | 0 | 0 | 0 | 0 |
